Data as given in PMC12136788.
Changes are numbered by the printed parent chain. Over roughly 5,800 sequences, “enrichment r” has its median near 0.68; the highest 2% begin near 11. The list comes from a sample in which the highest values are over-represented; it also holds similar and randomly drawn sequences.

T1: UNK ZnF1-6 (called full-length) (human, UniProt Q9C0B0 30-357)
T1 sequence: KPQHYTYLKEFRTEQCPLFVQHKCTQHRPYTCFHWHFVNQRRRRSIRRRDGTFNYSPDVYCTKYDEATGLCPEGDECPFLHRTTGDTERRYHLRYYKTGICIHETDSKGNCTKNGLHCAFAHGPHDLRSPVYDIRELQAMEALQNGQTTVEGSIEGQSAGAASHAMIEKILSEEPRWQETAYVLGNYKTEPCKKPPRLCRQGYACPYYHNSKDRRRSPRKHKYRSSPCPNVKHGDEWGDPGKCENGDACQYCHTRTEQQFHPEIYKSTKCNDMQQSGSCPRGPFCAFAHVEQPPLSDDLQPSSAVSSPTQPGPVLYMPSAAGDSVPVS

B1: chr1:225494445:225494546:-|3pUTR|ENSG00000154380|msi1|total|mutant (ssRNA)
RNA: GGGAGUUCUACAGUCCGACGAUCUUGGGUGUUCCCUCUUCUUAUUUUCUCUCUGCCCACCUUGACACAGUAACUUCCUCUUACCGUCAAGAUGAUGAUUAAGUGUUUAAUUUUUAUUCCAUUUUGUUCUGCAACACGUUCAGGCAACAGAGGAUUGAGCAUCA
B2: ENSG00000070961:be:win_5551|3pUTR|ENSG00000070961|bound_else_gene|NA|bound_elsewhere_windowed (ssRNA)
RNA: GGGAGUUCUACAGUCCGACGAUCAAUUGUACAUUUAUUCAUCAGGUAUUUAUAGUGAAUCAUACUGUAAAAAAGAGGUAGCAUGAUAUGCUGGAAAGCAUAUUAGACUAGGAGUCAAGACCUGGUUUCUAGUCUUGGUUUUGCCAACAGAGGAUUGAGCAUCA
B3: chr3:125228010:125228111:-|3pUTR|ENSG00000163848|msi1|total|mutant (ssRNA)
RNA: GGGAGUUCUACAGUCCGACGAUCAGUUCUCUUCAUAUUUCAUAACUACAUUUCAAUAAUUCUAAACUUUCUACAUUGAUUUUCCGAUACUUAUUUUUCAAGCUUGGUUUCUCAGCUGAUCAGAUGAAUUUAUUCAACUUCAAUCAACAGAGGAUUGAGCAUCA
B4: chr16:18805221:18805325:-|3pUTR|ENSG00000157106|unk|FALSE|bound_elsewhere (ssRNA)
RNA: GGGAGUUCUACAGUCCGACGAUCAAGAAUUCUAUGUUCUGAAAUGCACACUUUUAGAAUGUUUUUCUUUGAAAACAGGCUAAUAGUUUUUUCUUUUUUUGACAAAGUUUCAGCUCCUCUUUAAAGUUAUUGUGUCAUUUUUCUCAACAGAGGAUUGAGCAUCA
B5: chr6:52791370:52791857:-|three_prime_utr|ENSG00000243955|control|control|control (ssRNA)
RNA: GGGAGUUCUACAGUCCGACGAUCGCUAAUGAACUCUUUCAAAUUAUAUGCUAAUUAAAUAAUACAACUCCUAUUCGCUGACUUAGUUAAAAUUGAUUUGUUUUCAUUAGGAUCUGAUGUGAAUUCAGAUUUCCAAUCUUCUCCCAACAGAGGAUUGAGCAUCA
B6: chr3:125228010:125228111:-|3pUTR|ENSG00000163848|msi1|FALSE|unique (ssRNA)
RNA: B3 RNA with C83U, C84A
B7: chr12:64147824:64147925:+|3pUTR|ENSG00000196935|unk|FALSE|unique (ssRNA)
RNA: GGGAGUUCUACAGUCCGACGAUCCAUCUCUGUGGUGUCUUUGUUCCUUUCCUUUCAUUCAUCACUACUUUCUCCUUGACAGCUAGCUUGCAUUAAAUAAUGUGAAACUUUUACCUUUAAAAUAUUUUUUUAUCUCACUUUCAUCAACAGAGGAUUGAGCAUCA
B8: chr11:58422334:58423261:-|CDS|ENSG00000172365|control|control|control (ssRNA)
RNA: GGGAGUUCUACAGUCCGACGAUCACACACUAGUGAGGUGAUUCUGGUUUUUAUGUCAAGCUUUAAUAUCUUUUUUGUUCUUCUAGUUAUCUUUAUCUCCUACUUGUUCAUAUUCAUCACCAUCUUGAAGAUGCAUUCAGCUAACAACAGAGGAUUGAGCAUCA
B9: chr20:3933335:3933436:-|3pUTR|ENSG00000101236|msi1|total|mutant (ssRNA)
RNA: GGGAGUUCUACAGUCCGACGAUCUUACAACACCUGCUAUCAAAUCAUCUAAGCUGAAAACAUGAGAUGCGCUUGGAAAGGCCCCGUCAGAAGCCAUUUCCUCUUAUCAUUUCCCUCUCCUAUGCACCAGUAAGGCCCGUCCAGCAACAGAGGAUUGAGCAUCA
B10: chr7:103374401:103374592:-|CDS|ENSG00000170615|control|control|control (ssRNA)
RNA: GGGAGUUCUACAGUCCGACGAUCCCUGCCCUAUGGGAGCUGCUGUUCCACAGCAUUCAUGAUGCAGUUUUAGGCAGCCAACUUAGAGAGGCACUUGCUGAACAGGAAGCCUCGGCUCCCCCUUCCCAGGAGGACUUGGAGCCCCAACAGAGGAUUGAGCAUCA
B11: chr17:58090057:58090109:+|3pUTR|ENSG00000264364|msi1_unk|FALSE|overlapping (ssRNA)
RNA: GGGAGUUCUACAGUCCGACGAUCGGGUAGGAUUAGCUUGAAUCUUUUUUUUCUUUACAUUUUUCUCCUGUCUGCUCCCUGCUUAGCCCUCAGUUUCCUCAUUCCUCUGGAGUUCUCUUAGAGCAGCCCCUGUUGUUAGUUGGCCAACAGAGGAUUGAGCAUCA
B12: chr11:64204363:64204470:+|3pUTR|ENSG00000168439|unk|FALSE|unique (ssRNA)
RNA: GGGAGUUCUACAGUCCGACGAUCGCCCUCGAGUUCCAUGUCUCUUUCCCCUGCCCCUAGUUGCUGUCUCGGCUGCUCUCCCAUAGUUGGUUUUUUUUUUAUUUGGGGCAGUGGGCAUGUUAUGGGGAGGGGAGGGGGUUCUUCCAACAGAGGAUUGAGCAUCA
B13: chr1:228494639:228494729:+|3pUTR|ENSG00000168159|msi1_unk|FALSE|overlapping (ssRNA)
RNA: GGGAGUUCUACAGUCCGACGAUCGCCAUCGUGUCUCAUCUUGCUGUUAUCUCUAGCUCUUUCCCUCCUCCCAUUUCCUUUAGUAGUUGAAUUUUGCAAAGCUUGUAGCAGUAGCUCAGUUGCCUGCAGCAUCCUUGUGUGUAGCAACAGAGGAUUGAGCAUCA
B14: chr1:88684422:88684524:+|5pUTR|ENSG00000065243|unk|FALSE|unique (ssRNA)
RNA: GGGAGUUCUACAGUCCGACGAUCUCGAUGAACCGGACGGAAUAAGCCGCGCCUCCAGCAGGGGCUGCGCCUCCAUGAAUCCCUAGUUGUUUUUUUUUUUUUCUUUCUCUCCCCUCUCCUCACCCCCACCCCGAGCCCCGUCCCCAACAGAGGAUUGAGCAUCA
B15: chr11:134247321:134247422:+|3pUTR|ENSG00000151502|unk|FALSE|unique (ssRNA)
RNA: GGGAGUUCUACAGUCCGACGAUCCCUUUUCAGAGCAUGAGGUCAGGCUCUGUAUCCCUCCUUUUCCUAGCUGAUAUUCUAACUAGAAGCAUUUGUCAAUUCCUUUGCCUCCCAACUGACAACACACGUUCAUUUUCCAACCUUCAACAGAGGAUUGAGCAUCA
B16: chr5:97028609:97028710:+|3pUTR|ENSG00000113441|msi1|FALSE|bound_elsewhere (ssRNA)
RNA: GGGAGUUCUACAGUCCGACGAUCUUGCAAAAGCCAAGGUAAAGCCAGGAUCGCUGCCAAGUUGUUUGCACUCUUUGGAGUUCUAGUUAGCUCAGGGCCUGACUGUAUUUUUCAUCCAUCUUUUCUGAAGUGUCUUUGGGCAGUCAACAGAGGAUUGAGCAUCA
B17: chr14:75134463:75134564:-|3pUTR|ENSG00000170348|msi1|FALSE|unique (ssRNA)
RNA: GGGAGUUCUACAGUCCGACGAUCCUGUUUGGACUAUGUUUUCUUUUCUUCUCCCACUUGCUCAGCAGCUUGGGCUUCCAUUCUAGUUCUUUUACCAAGAUUUUUGUGUGACCAUGUUGACUUCAUUUGGAUUGCCCUCUUUCACAACAGAGGAUUGAGCAUCA
B18: chr16:87831719:87831834:-|3pUTR|ENSG00000103257|msi1_unk|total|mutant (ssRNA)
RNA: GGGAGUUCUACAGUCCGACGAUCCCUGCGUUUGGAGGCCCCUGGGCUCUCACCCAGUCCCCACCCGCCUGCAGAGAGGGAACCCGGGCACCCCUUGUUUCUGUUGUUCCCGUGAAUUUUUUUCGCUAUGGGAGGCAGCCGAGGCAACAGAGGAUUGAGCAUCA
B19: chr1:180885099:180885158:+|3pUTR|ENSG00000143324|msi1_unk|FALSE|overlapping (ssRNA)
RNA: GGGAGUUCUACAGUCCGACGAUCAGCUGAAGCUAUGCCUUAUUAUGCAUCCACAUGUAUGGUCCCUGUAGCGUGACCUUUACUAGCUCUGAAUCAGAAGACAGAGCUAUUUCAGAGGCUCUGUGUGCCCUCACUAGAUAGUUUCAACAGAGGAUUGAGCAUCA
B20: chr22:21921976:21922077:-|3pUTR|ENSG00000100034|msi1|FALSE|unique (ssRNA)
RNA: GGGAGUUCUACAGUCCGACGAUCGACUGCAGUGGGCUCGGAUAGGCCCAUUGAGGUUUUUAGAAAAGCAGGAUUUGUUUUGUUAGGGAGGCAUGAUUUUGGUGAGAUCUUUCUGGAAGAGUUUUCCGCCUCUUUGUGAUGCUGCAACAGAGGAUUGAGCAUCA
B21: chr8:100258838:100258944:-|CDS|ENSG00000034677|unk|FALSE|unique (ssRNA)
RNA: GGGAGUUCUACAGUCCGACGAUCAGUGAAUUUGAGGCUCCAUCCCUCAGUGACAGUAUGCCUUCUGUAGCAGAUUCUCACUCUAGUCAUUUUUCUGAAUUUAGUUGUUCUGACCUAGAAAGCAUGAAAACUUCUUGUAGUCAUCAACAGAGGAUUGAGCAUCA
B22: chr1:88684422:88684524:+|5pUTR|ENSG00000065243|unk|total|mutant (ssRNA)
RNA: B14 RNA with U83C, A84C

target: T1, UNK ZnF1-6 (called full-length); test: nsRBNS (natural sequence RNA bind-n-seq); RBNS binding buffer (assumed for nsRBNS): 25 mM Tris pH 7.5, 150 mM KCl, 3 mM MgCl2, 0.01% Triton X-100, 500 ug/ml BSA, 20 U/ml SUPERase-In, 4 C; UNK is unkempt and MSI1 is Musashi-1; names of the RNAs are library labels; protein concentration not given here; high values mean tight binding

How did the binding signal turn out when B1 was run?
Its binding signal is 0.642 enrichment R.

Which binding signal does the source give for B2 here?
The binding signal was 0.3 enrichment R.

With B3 as the binder, how does the binding signal read?
Its binding signal is 15.6 enrichment R.

B4 was tested. Which binding signal did it give?
The binding signal was 0.773 enrichment R.

How did the binding signal turn out when B5 was run?
The binding signal was 6.55 enrichment R.

For B6, which binding signal is on record?
The binding signal was 3.33 enrichment R.

Which binding signal does the source give for B7 here?
Its binding signal is 10.6 enrichment R.

With B8 as the binder, how does the binding signal read?
The binding signal was 12.5 enrichment R.

How did the binding signal turn out when B9 was run?
Its binding signal is 0.525 enrichment R.

Which binding signal does the source give for B10 here?
Its binding signal is 0.733 enrichment R.

Which binding signal does the source give for B11 here?
Its binding signal is 4.34 enrichment R.

With B12 as the binder, how does the binding signal read?
The binding signal was 20.5 enrichment R.

For B13, which binding signal is on record?
The binding signal was 14.7 enrichment R.

How did the binding signal turn out when B14 was run?
Its binding signal is 39 enrichment R.

For B15, which binding signal is on record?
Its binding signal is 2.72 enrichment R.

With B16 as the binder, how does the binding signal read?
Its binding signal is 0.475 enrichment R.

B17 was tested. Which binding signal did it give?
Its binding signal is 0.995 enrichment R.

How did the binding signal turn out when B18 was run?
Its binding signal is 0.698 enrichment R.

Which binding signal does the source give for B19 here?
The binding signal was 2.64 enrichment R.

Which binding signal does the source give for B20 here?
Its binding signal is 0.813 enrichment R.

With B21 as the binder, how does the binding signal read?
The binding signal was 13.2 enrichment R.

B22 was tested. Which binding signal did it give?
The binding signal was 3.43 enrichment R.
